In the supplement of paper PMC9694430:

How the values were obtained:
Assay in all cases: thermal shift delta Tm vs DMSO control; higher = stronger stabilization (binding)
Conditions in all cases: 12.5 µM; protein concentration 2 µM
[1] = test system: LOC_OS01G57100-cb003
Method in brief: (§1)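 Rice kinase domain constructs were expressed in E. coli, purified, and tested by differential scanning fluorimetry with compound added in DMSO. Each well of a 96-well plate held 19.5 μl of 2 μM kinase in 100 mM potassium phosphate pH 7.5, 150 mM NaCl, 10% glycerol and 5 × SYPRO Orange, and fluorescence was read from 25°C to 95°C at 0.05°C/s. The melting temperature shift is the mean of triplicates, taken against protein with DMSO alone after Boltzmann fitting.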

[2] = test system: LOC_OS01G60330-cb001
Method in brief: as §1

[3] = test system: LOC_OS01G60700-cb002
Method in brief: as §1

[4] = test system: LOC_OS01G63280-cb003
Method in brief: as §1

[5] = test system: LOC_OS01G67340-cb003
Method in brief: as §1

[6] = test system: LOC_OS01G70970-cb002
Method in brief: as §1

[7] = test system: LOC_OS02G07810-cb001
Method in brief: as §1

[8] = test system: LOC_OS02G08530-cb003
Method in brief: as §1

[9] = test system: LOC_OS02G14120-cb001
Method in brief: as §1

[10] = test system: LOC_OS02G17970-cb001
Method in brief: as §1

[11] = test system: LOC_OS02G45750-cb003
Method in brief: as §1

[12] = test system: LOC_OS02G54510-cb004
Method in brief: as §1

[13] = test system: LOC_OS03G04050-cb001
Method in brief: as §1

[14] = test system: LOC_OS03G12390-cb001
Method in brief: as §1

[15] = test system: LOC_OS03G27990-cb004
Method in brief: as §1

[16] = test system: LOC_OS03G50450-cb001
Method in brief: as §1

[17] = test system: LOC_OS03G50810-cb003
Method in brief: as §1

[18] = test system: LOC_OS04G35114-cb001
Method in brief: as §1

[19] = test system: T1, LOC_OS04G38480-cb003
T1 sequence (whole entry): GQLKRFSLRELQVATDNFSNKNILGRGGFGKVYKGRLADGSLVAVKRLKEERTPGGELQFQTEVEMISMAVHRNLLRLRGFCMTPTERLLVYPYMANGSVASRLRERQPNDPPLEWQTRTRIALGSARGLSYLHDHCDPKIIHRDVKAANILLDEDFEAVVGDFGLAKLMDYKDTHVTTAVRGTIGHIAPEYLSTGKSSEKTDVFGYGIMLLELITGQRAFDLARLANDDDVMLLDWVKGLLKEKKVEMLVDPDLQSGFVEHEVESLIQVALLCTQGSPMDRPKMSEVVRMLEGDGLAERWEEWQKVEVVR
Method in brief: as §1

[20] = test system: T2, LOC_OS04G41100-cb001
T2 sequence (whole entry): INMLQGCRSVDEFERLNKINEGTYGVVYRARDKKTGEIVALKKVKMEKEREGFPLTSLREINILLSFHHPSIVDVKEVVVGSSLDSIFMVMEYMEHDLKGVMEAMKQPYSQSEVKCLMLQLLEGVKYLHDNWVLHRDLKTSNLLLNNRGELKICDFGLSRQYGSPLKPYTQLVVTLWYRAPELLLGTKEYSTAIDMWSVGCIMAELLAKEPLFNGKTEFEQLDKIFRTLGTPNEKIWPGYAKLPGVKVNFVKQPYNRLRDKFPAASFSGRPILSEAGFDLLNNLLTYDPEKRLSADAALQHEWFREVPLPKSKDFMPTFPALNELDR
Method in brief: as §1

Compound	thermal shift delta Tm [1]	thermal shift delta Tm [2]	thermal shift delta Tm [3]	thermal shift delta Tm [4]	thermal shift delta Tm [5]	thermal shift delta Tm [6]	thermal shift delta Tm [7]	thermal shift delta Tm [8]	thermal shift delta Tm [9]	thermal shift delta Tm [10]	thermal shift delta Tm [11]	thermal shift delta Tm [12]	thermal shift delta Tm [13]	thermal shift delta Tm [14]	thermal shift delta Tm [15]	thermal shift delta Tm [16]	thermal shift delta Tm [17]	thermal shift delta Tm [18]	thermal shift delta Tm [19]	thermal shift delta Tm [20]
CC(C)CC(NC(=O)C(Cc1ccccc1)NC(=O)C(CCC(N)=O)NC(=O)C(Cc1ccc(O)cc1)NC(=O)C(C)NC(=O)CNC(=O)C(CCCCN)NC(=O)C(Cc1c[nH]c2ccccc12)NC(=O)C(NC(=O)C(Cc1c[nH]c2ccccc12)NC(=O)C(CCCCN)NC(=O)CNC(=O)C(CC(N)=O)NC(=O)C(CCC(=O)O)NC(=O)C(Cc1c[nH]c2ccccc12)NC(=O)C(NC(=O)C(Cc1c[nH]c2ccccc12)NC(=O)C(CO)NC(=O)CNC(=O)C1CCCN1C(=O)C(Cc1c[nH]c2ccccc12)NC(=O)C(CCC(N)=O)NC(=O)C(Cc1ccccc1)NC(=O)CNC(=O)C(N)Cc1c[nH]cn1)C(C)O)C(C)O)C(=O)NC(CCCCN)C(=O)NCC(=O)NCC(=O)NCC(=O)NCC(=O)NC(CO)C(=O)NC(CCCNC(=N)N)C(=O)NC(CCCNC(=N)N)C(=O)NC(CCCNC(=N)N)C(=O)NC(CCCNC(=N)N)C(=O)NC(CCCNC(=N)N)C(=O)NC(CCCNC(=N)N)C(=O)NC(CCCNC(=N)N)C(=O)NC(CCCNC(=N)N)C(=O)NC(CCCNC(=N)N)C(=O)O (stereo not given)	0.58 °C	0.74 °C	0.22 °C	0.38 °C	1.17 °C	0.55 °C	0.74 °C	0.87 °C	1.8 °C	-0.53 °C	0.69 °C	0.13 °C	0.6 °C	-3.52 °C	-3.62 °C	0.05 °C	-1.39 °C	0.3 °C	4.04 °C	0.4 °C
C=CC(=O)Nc1cccc(Nc2nc(Nc3ccc(Oc4ccnc(C(=O)NC)c4)cc3)ncc2F)c1	2.13 °C	6.9 °C	1.08 °C	0.49 °C	0.92 °C	1.63 °C	0.76 °C	2.72 °C	6.96 °C	0.81 °C	0.72 °C	1.23 °C	0.77 °C	2.55 °C	0.98 °C	1.34 °C	2.61 °C	2.69 °C	3.42 °C	0.73 °C
COc1cc2/c(=N/c3ccc(Br)cc3F)nc[nH]c2cc1OCC1CCN(C)CC1 [Vandetanib (ZD6474)]	0.28 °C	0.67 °C	1.17 °C	0.47 °C	1.64 °C	0.33 °C	0.65 °C	2.65 °C	10.4 °C	0.76 °C	3.64 °C	0.98 °C	0.67 °C	2.45 °C	2.29 °C	1.05 °C	2.26 °C	8.6 °C	3.76 °C	0.73 °C
CCCCNc1ncc(-c2ccc(CN3CCOCC3)cn2)c(NC2CCC(O)CC2)n1 (stereo not given)	-0.33 °C	8.95 °C	0 °C	-0.12 °C	1.86 °C	5.72 °C	0.1 °C	1.9 °C	5.78 °C	0.44 °C	13.7 °C	0.36 °C	0.34 °C	2.88 °C	1.94 °C	1.29 °C	5.33 °C	7.84 °C	3.1 °C	0.46 °C
C[C@@H](Oc1cc(-c2cnn(C3CCNCC3)c2)cnc1N)c1c(Cl)ccc(F)c1Cl	2.74 °C	1.69 °C	0.88 °C	0.44 °C	1.69 °C	1.7 °C	0.08 °C	0.54 °C	10.6 °C	0.54 °C	5.46 °C	0.63 °C	0.35 °C	1.31 °C	0.48 °C	0.08 °C	2.49 °C	5.73 °C	3.79 °C	0.57 °C
O=C(c1ccc(/C=C/c2n[nH]c3ccccc23)cc1)N1CCNCC1	1.7 °C	11.6 °C	0.48 °C	0.98 °C	4.9 °C	6.89 °C	0.73 °C	4.1 °C	7.17 °C	0.42 °C	14 °C	0.61 °C	0.27 °C	6.79 °C	6 °C	4.25 °C	4.42 °C	8.77 °C	2.61 °C	0.96 °C
C[C@H](NC(=O)/C(C#N)=C/c1cccc(Br)n1)c1ccccc1	2.09 °C	0.03 °C	-0.53 °C	-4.67 °C	-1.18 °C	-1.46 °C	0.51 °C	0.47 °C	-1.36 °C	-2.09 °C	-0.81 °C	-0.57 °C	0.05 °C	-2.64 °C	-2.84 °C	0.09 °C	-1.35 °C	-1.1 °C	0.59 °C	-0.11 °C
CN1CCN(Cc2ccc(-c3cnc4[nH]cc(-c5ccc6[nH]ccc6c5)c4c3)cc2)CC1	2.72 °C	5.96 °C	2.47 °C	7.33 °C	7.26 °C	10.2 °C	1.34 °C	5.47 °C	10.8 °C	0.97 °C	17.2 °C	1.09 °C	0.85 °C	4.74 °C	10.8 °C	3.95 °C	7.6 °C	14.9 °C	6.36 °C	3.3 °C
Cc1n[nH]c2ncc(C(=O)N3CCC[C@H]3c3ccc(Cl)cc3)cc12	0.92 °C	0.11 °C	0.24 °C	0.09 °C	0.25 °C	0.34 °C	-0.7 °C	1.34 °C	1.35 °C	0.38 °C	0.21 °C	0.12 °C	0.41 °C	0.13 °C	0.35 °C	0.17 °C	0.18 °C	0.28 °C	0.98 °C	0.46 °C
CC[C@@H]1C(=O)N(C)c2cnc(Nc3ccc(C(=O)N[C@H]4CC[C@H](N5CCN(CC6CC6)CC5)CC4)cc3OC)nc2N1C(C)C [Volasertib (BI 6727)]	1.58 °C	2.49 °C	0.62 °C	0.08 °C	1.23 °C	0.17 °C	0.23 °C	1.87 °C	-0.05 °C	0.41 °C	1.95 °C	0.58 °C	0.68 °C	0.73 °C	0.69 °C	1.23 °C	0.54 °C	1 °C	0.84 °C	0.24 °C
